The subject of test [1] is Wnt5a (protein binding on small-molecule microarray). Description: Wnt5a binders on small-molecule microarray, primary screen, biophysical, 635/667 nm fluorescence (AID 1142).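 Also: fluorescence read at 667 nm with signal to noise per printed feature.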 As to conditions: 635 nm fluorescence, higher = more signal.
A short description of test [2]: cell viability in Huh7 cells, primary screen, cytotoxicity control for HCV replication inhibitor project, CellTiter-Glo luminescence, basal, 48 h (AID 1143).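 Also: Huh7 hepatoma cells carrying a hepatitis C replication reporter with no stimulus; test concentration not given here.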 As to conditions: Huh7 HCV replicon, higher = more signal, called active from +8 up or from −8 down.
Test [3] can be described thus: P. aeruginosa biofilm formation inhibitors, primary screen, PAO1 strain, BacTiter-Glo luminescence, LB-PBS (AID 1144). Conditions: 12 h, higher = more signal.
Test [4] in a line: CREB reporter modulators without forskolin, primary screen, cell-based, PC12, CRE-LacZ reporter, unstimulated (AID 1145). Conditions: no forskolin, luminescence, 4.5 h, higher = more signal, called active from +8 up or from −8 down.
Test [5] is described as follows: CREB reporter modulators under forskolin, primary screen, cell-based, PC12, CRE-LacZ reporter, forskolin-stimulated (AID 1146).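 Also: PC12 cells with 6xCRE LacZ reporter stimulated by forskolin 10 µM; beta-galactosidase reporter signal reflecting CREB driven transcription.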 As to conditions: luminescence, 4.5 h, higher = more signal, called active from +8 up or from −8 down.
Test [6] addresses Streptavidin (Streptomyces avidinii) (UniProt P22629). As to the kind of experiment: streptavidin binders on small-molecule microarray, primary screen, artefact control for SMM compound annotation, biophysical, 635/667 nm fluorescence (AID 1147).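 Also: signal reflects streptavidin binding to arrayed compounds as a control protein.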 As to conditions: streptavidin binding, higher = more signal.
The nature of test [7]: small-molecule binders of probe aInhba, primary screen, biochemical, small-molecule microarray, 635/667 nm fluorescence (AID 1148).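 Also: score merges 667nm spot fluorescence with signal-to-noise for antibody binding to printed compounds.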 As to conditions: higher = more signal.
The target in test [8] is Torsin-1A (Homo sapiens) (UniProt O14656). Description: torsin A binders from cell lysate, primary screen, small-molecule microarray, wild-type, 635/667 nm (AID 1149). Conditions: COS7 hTOR1A-WT lysate, 635 nm fluorescence, higher = more signal.
Test [9] has the same target. Description: small-molecule binders of mutant TOR1A in lysate, primary screen, cell lysate, small-molecule microarray, COS7 lysate, 635/667 nm fluorescence (AID 1150).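 Also: score pools 667 nm emission and signal to noise measuring lysate protein binding.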 Conditions: COS7 hTOR1A mutant lysate, 635 nm fluorescence, higher = more signal.
The subject of test [10] is Sonic hedgehog protein (Shh). As to the kind of experiment: small-molecule binders of Shh protein, primary screen, biochemical, small-molecule microarray, 635/667 nm fluorescence (AID 1151).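 Also: Shh protein binding to compounds spotted on small-molecule microarray slides; score combines spot fluorescence intensity with signal-to-noise across triplicate slides.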 As to conditions: small-molecule microarray binding, 635 nm fluorescence; higher = more signal.

In PubChem BioAssay one finds composite z-score and z-score data, which are given here for nine compounds.

Molecules are shown by their SMILES. Activity calls are given as the source filed them. Unless noted, no rule for the calls is given here.

Streptavidin (Streptomyces avidinii), sequence (P22629 whole entry, looked up): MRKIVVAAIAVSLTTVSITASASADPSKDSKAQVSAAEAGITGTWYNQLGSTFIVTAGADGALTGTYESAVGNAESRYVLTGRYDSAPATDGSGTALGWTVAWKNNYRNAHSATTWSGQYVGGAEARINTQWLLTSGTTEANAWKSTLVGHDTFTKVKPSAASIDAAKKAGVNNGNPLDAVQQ
Torsin-1A (Homo sapiens), sequence (O14656 whole entry, looked up): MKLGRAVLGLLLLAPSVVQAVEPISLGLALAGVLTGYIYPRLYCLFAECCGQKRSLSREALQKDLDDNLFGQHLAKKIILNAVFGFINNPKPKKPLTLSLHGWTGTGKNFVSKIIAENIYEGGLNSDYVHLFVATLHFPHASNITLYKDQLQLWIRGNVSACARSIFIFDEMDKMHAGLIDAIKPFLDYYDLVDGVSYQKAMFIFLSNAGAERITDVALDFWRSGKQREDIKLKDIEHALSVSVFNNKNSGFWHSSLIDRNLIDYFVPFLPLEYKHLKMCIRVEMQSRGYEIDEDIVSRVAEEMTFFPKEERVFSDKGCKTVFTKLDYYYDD

`CCOC(=O)C1=CCC(c2ccc([N+](=O)[O-])cc2)N(S(=O)(=O)c2ccc(C)cc2)C1` (stereo not given): the composite z-score in [1] was 0.0898; in test [6], 0.653; in test [7], 0.111; with Torsin-1A (Homo sapiens) [8] it was 0.242; in the test with Torsin-1A (Homo sapiens) [9] it was 0.103; in [10] it was -0.377. Besides, the z-score was -3.94 (inactive) in [2], 0.203 (inactive) in test [3], 0.687 (inactive) in [4] and 0.264 (inactive) in test [5].

Turning to `O=C1C=CC(=O)[C@@H]2CC(COc3ccccc3)=C3[C@@H](CCc4ccccc4)OB(O)C[C@@H]3[C@H]12`, the composite z-score in [1] was 0.135; in [6] it was -0.132; in test [7], -0.231; with Torsin-1A (Homo sapiens) [8], -0.386; with Torsin-1A (Homo sapiens) [9] it was -0.0222; in test [10], 1.3. The z-score is -2.77 (inactive) in test [2], 0.452 (inactive) in test [3], 4.76 (inactive) in test [4] and 4.47 (inactive) in [5].

Consider `Cc1ccc([C@H]2[C@H](C(=O)O)[C@H](Sc3ccccc3)[C@@H](C(C)C)N2S(=O)(=O)c2ccc(C)cc2)cc1`, for which the composite z-score in test [1] is 0.378; in test [6] it was 0.93; in test [7], -0.231; with Torsin-1A (Homo sapiens) [8], 0.495; with Torsin-1A (Homo sapiens) [9] it was 0.612; in [10], -0.861. Moreover, the z-score is -2.04 (inactive) in [2], 0.766 (inactive) in test [3], -0.676 (inactive) in test [4] and -0.728 (inactive) in [5].

In the case of `O=C(O)[C@H]1C[C@H]2C(=O)NCC(=O)N2[C@H]1c1ccc(O)cc1`, the composite z-score in [1] is -0.0071; in [6] it was -0.54; in test [7] it was -0.168; in the test with Torsin-1A (Homo sapiens) [8], 0.562; with Torsin-1A (Homo sapiens) [9], -0.0135; in test [10], 0.751. Further, the z-score was -0.283 (inactive) in [2], -0.642 (inactive) in test [3], -0.13 (inactive) in [4] and -0.108 (inactive) in [5].

With `Cc1ccc(S[C@]2(C(=O)NCCN3CCOCC3)CC(=O)N(Cc3cc(C(F)(F)F)cc(C(F)(F)F)c3)[C@@H]2c2ccc(CO)cc2I)cc1`, the composite z-score in test [1] was -0.314; in test [6], -0.71; in [7], -0.183; with Torsin-1A (Homo sapiens) [8], -2; with Torsin-1A (Homo sapiens) [9], 0.561; in [10], -0.4. The z-score in test [2] is -2.42 (inactive); in test [3], -0.956 (inactive); in test [4] it was 0.389 (inactive); in test [5], -0.0376 (inactive).

`Cc1cc(C)cc(N2C(=O)CS(=O)(=O)C2c2cccc([N+](=O)[O-])c2)c1` (stereo not given): the composite z-score in test [1] came to 0.223; in [6], 1.26; in test [7] it was 0.952; with Torsin-1A (Homo sapiens) [8], 0.513; in the test with Torsin-1A (Homo sapiens) [9], 0.897; in test [10], 0.659. Besides, the z-score in test [2] is -2.18 (inactive); in test [3] it was -0.527 (inactive); in [4], -0.0243 (inactive); in test [5], -0.494 (inactive).

Turning to `COC(=O)[C@@]1(Cc2ccc(OC)cc2)[C@H]2c3cc(C(=O)N(C)C)n(Cc4c(OC)[nH]cc(C)c4=O)c3C[C@H]2CN1C(=O)c1ccccc1`, the composite z-score in [1] was -0.0522; in test [6] it was -0.0748; in [7] it was 0.0882; with Torsin-1A (Homo sapiens) [8], 0.0857; in the test with Torsin-1A (Homo sapiens) [9], 1.16; in test [10] it was -1.1. Further, the z-score in test [2] was -0.857 (inactive); in [3], 0.0281 (inactive); in test [4] it was -0.185 (inactive); in [5], 0.69 (inactive).

As to `NC(=O)NCC#Cc1ccc2c(c1)[C@]1(C(=O)N2)[C@H](C(=O)NC[C@H](O)c2ccccc2)[C@H]2C(=O)O[C@H](c3ccccc3)[C@H](c3ccccc3)N2[C@@H]1c1ccc(O)cc1`, the composite z-score in [1] turned out to be 0.545; in test [6], 1.34; in test [7] it was 0.529; with Torsin-1A (Homo sapiens) [8], 0.325; with Torsin-1A (Homo sapiens) [9] it was 0.816; in test [10], 1.02. The z-score in [2] was 0.525 (inactive); in test [3] it was -0.846 (inactive); in [4], -0.465 (inactive); in [5] it was -0.467 (inactive).

Turning to `C=CCN1C(=O)[C@]2(O[C@H](CCO)[C@@H]([Si](C)(C)c3ccc(OC)cc3)[C@@H]2C)c2cc(NC(=O)[C@H](C)O)ccc21`, the composite z-score in test [1] turned out to be 0.276; in test [6] it was 0.553; in test [7] it was 0.339; in the test with Torsin-1A (Homo sapiens) [8], 0.725; with Torsin-1A (Homo sapiens) [9], 0.499; in test [10], 1.34. In addition, the z-score was -6.12 (inactive) in test [2], 1.01 (inactive) in test [3], 6.89 (inactive) in test [4] and -0.144 (inactive) in test [5].
